# EWS-Fli block = EWS/Fli-driven NR0B1 reporter inhibitors, primary screen, A673 cells, NR0B1 luciferase, luminescence, MLPCN library. viability-normalised. inhibition, % at 12.6 µM. 0.67% of 350,000 active. AID 651661, 2012;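 active = mean inhibition of at least 50% after viability correction, with every replicate also passing that limit; inconclusive = mean reaches 50% but only one of two replicates passes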;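 also: firefly luciferase signal divided by Alamar Blue viability fluorescence both relative to DMSO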
# rRNA inh HTS = reduced GFP signal of wild-type E. coli, primary screen, bacterial rRNA inhibitor project, GFP/RFP fluorescence, OD600, single point; E. coli WT GFP vs humanized-ribosome RFP mutants, 24 h; hits give low values; DMSO median 0, no signal -100; GFP signal change (wild-type ribosome), % (concentration not given with the values); 1.6% of 350,000 active; AID 720706, 2013;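 active = significant combined selectivity score with lowered wild-type GFP, culture density cut under 30%, mutant RFP and density less affected; inactive = any of these conditions unmet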
# LGR2 antag = inhibitors of bursicon-induced LGR2 CRE-luciferase signal, primary screen, cell-based, HEK293, CRE-luciferase reporter, bursicon stimulation; bursicon-stimulated, 4 h; inhibition, % at 9.99 µM; 0.35% of 380,000 active; Drosophila bursicon receptor LGR2 (rickets);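 active = drop in luminescence signal, shown as inhibition above about 50% in the replicate tests, limit read from the data, passing the limit was not always enough; inconclusive = probably only some replicates passing the limit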;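 also: agonist challenge used bursicon conditioned medium at about half maximal strength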
# PGC1a acetyl inh = inhibitors of PGC1a acetylation signal, primary screen, cell-based, U2OS, AlphaScreen, inhibitor mode. AlphaScreen anti-acetyl-lysine; with virally co-expressed GCN5 acetyltransferase. inhibition, % at 15.6 µM. 0.17% of 350,000 active;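 active = every replicate shows inhibition of at least 40%; inconclusive = mean inhibition at least 40% but some replicate below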;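 also: 0% = neutral control wells and 100% = positive control wells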
# PAX8 inh HTS = inhibitors of PAX8-driven TPO luciferase reporter, primary screen, RMG-I cells, single concentration | SteadyGlo, 24 h | inhibition, % at 12.6 µM | 1.2% of 360,000 active | AID 652154, 2013;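 active = mean replicate inhibition at least 60% with every replicate also reaching 60%; inconclusive = only one of the two criteria is met; inactive = mean below 60% and not all replicates reaching 60%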;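 also: luciferase light reporting Pax8 driven TPO promoter activity; plate controls were median of neutral control wells for no effect and mitoxantrone controls for full effect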
# SIRT5 inh = SIRT5 desuccinylase inhibitors, primary screen, biochemical, fluorescence imaging, single point, set 5; NAD-dependent protein deacylase sirtuin-5, mitochondrial (Homo sapiens), Q9NXA8; 1.1% of 330,000 active; inhibition, % at 15 µM; Purified SirT5, succinyl-peptide AMC, trypsin-coupled fluorescence; AID 652115, 2013; in the data active = inhibition above about 15%; inconclusive = no clear call, values can overlap the other calls
# Target sequence (Q9NXA8 whole entry, looked up): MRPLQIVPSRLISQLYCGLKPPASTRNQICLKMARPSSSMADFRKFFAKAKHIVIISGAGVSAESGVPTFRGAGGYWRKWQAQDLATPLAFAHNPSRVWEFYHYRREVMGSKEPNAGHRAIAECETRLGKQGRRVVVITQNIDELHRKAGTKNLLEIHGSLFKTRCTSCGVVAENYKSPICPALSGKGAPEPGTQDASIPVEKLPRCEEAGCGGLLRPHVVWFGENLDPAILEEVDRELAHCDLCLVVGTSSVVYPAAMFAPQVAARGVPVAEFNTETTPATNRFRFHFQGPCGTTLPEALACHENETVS
# Active calls of the source: *; ? = inconclusive; · = no result given. This is a sample that favours compounds with a hit; in the whole collection about 3.4% have one here.
SMILES,EWS-Fli block,rRNA inh HTS,LGR2 antag,PGC1a acetyl inh,PAX8 inh HTS,SIRT5 inh
N#CC(=C1C=C(Br)C(=NO)C=C1Cl)c1ccc(Cl)cc1,14,-42,-13,·,13,·
CC(=O)c1cccc(-c2ccnc3c2CC(C(=O)NCc2cccs2)O3)c1 (centres undefined),73*,-11,-8,·,?,0
Cc1cccc(NCc2cc(Cl)ccc2O)n1,-2,-52*,2,-9,·,-2
CCOc1ccc(-n2c(=S)sc3c(=O)[nH]c(SCC(=O)C(C)(C)C)nc32)cc1,5,-29*,20,-6,23,1
C[C@H]1CN([C@@H](C)CO)C(=O)c2cc(C#CCN(C)C)cnc2O[C@H]1CN(C)Cc1ccncc1,-15,6,5,0,·,-1
CCC(=O)N1CC2(CN(Cc3cccnc3)C2)c2c(n(C)c3cc(OC)ccc23)[C@H]1CO,5,2,-11,4,·,·
CC(C)C#Cc1ccc2c(c1)O[C@H](CN(C)Cc1ccccc1)[C@H](C)CN([C@H](C)CO)S2(=O)=O,18,-16,0,-16,·,16*
CO[C@H]1CN(C)C(=O)c2cc(NC(=O)NC(C)C)ccc2OC[C@H](C)N(S(C)(=O)=O)C[C@H]1C,-5,2,-5,-10,·,-3
CC(C)(C)S(=O)N1Cc2cc(C(=O)O)nc(-c3cccc(C#CCC4CCCC4)c3)c2[C@@H]1CCO (some centres undefined),·,-4,·,·,·,·
Cc1ccc(C2CC(c3cccs3)=NN2C(=O)CCl)cc1 (centres undefined),65*,-1,-63,-19,-17,1
CCOC(=O)c1ccc(-c2cccc(-c3cc(=O)oc4cc(OC)cc(OC)c34)c2)cc1,·,·,·,2,·,·
O=C(Cn1c(COc2ccc(Cl)cc2)nc2ccccc21)NCC(F)(F)F,·,·,-7,·,-18,·
Nc1ncc([N+](=O)[O-])c(N2CCCCCC2)n1,-14,5,14,53*,-39,·
C[C@@H]1CN([C@@H](C)CO)C(=O)Cc2cc(NC(=O)Nc3ccc4c(c3)OCO4)ccc2O[C@H]1CN(C)Cc1ccc(C(F)(F)F)cc1,18,2,1,0,40,-6
COc1ccc(NC(=O)N(C)C[C@H]2Oc3cc(C#CCC(C)C)ccc3S(=O)(=O)N([C@H](C)CO)C[C@H]2C)cc1,-1,2,3,-19,72*,25*
COC(=O)[C@]12CCCCC=C1N(CCc1ccc(OC)c(OC)c1)C(=O)[C@H](CC(=O)NCc1cccc3ccccc13)C2,13,11,27,·,18,-2
CC(=O)OC(C=C(C)C)C/C(C)=C/COc1c2ccoc2cc2oc(=O)ccc12 (centres undefined),7,-21*,3,6,9,4
Cc1ccc(C(=O)OCC(=O)Nc2ccc(C)c(S(=O)(=O)N3CCCCC3)c2)o1,-6,-11,5,9,0,·
Cc1ccc(NC(=O)CN(C)C(=O)Cc2coc3cc(C)c(C)cc23)cc1,1,-23*,-29,-14,16,-8
CNc1ncnc(Sc2nc(N)nc3nc[nH]c23)c1[N+](=O)[O-],64*,-10,7,2,95*,5
C=CCN1C(=O)[C@@]2(O[C@@H](CCO)[C@H]([Si](C)(C)c3ccc(OC)cc3)[C@H]2C)c2cc(N3CCC3=O)ccc21,7,·,·,10,31,2
CCCCNc1c(-c2cccc(-c3ccc(OC)cc3)c2)nc2cc(C)ccn12,26,-13,92*,-10,3,·
O=c1c(Cc2c(F)cccc2Cl)c(O)ccn1C1CC1,-1,-31*,-17,·,-9,4
COCCCN=C1NN=C(c2cc(C)n(-c3ccccc3)c2C)CS1,-58,8,·,3,-10,1
COC(=O)c1cc(=O)n(Cc2ccco2)c(=Nc2ccc(F)cc2)s1,·,·,·,38,·,·
SMILES,EWS-Fli block,rRNA inh HTS,LGR2 antag,PGC1a acetyl inh,PAX8 inh HTS,SIRT5 inh
Cc1ccccc1-c1ccc([C@H]2[C@H](CO)N3CCCCN(S(=O)(=O)c4ccc(F)cc4)C[C@@H]23)cc1,21,-51,18,-12,24,21*
COc1ccc(C(=O)O)cc1S(=O)(=O)N(CCc1ccccc1)Cc1ccccc1,1,-36*,2,14,10,1
Nc1c(/C=C2\C=Nc3ccccc32)c(=O)nc2sc(CC(=O)N3CCOCC3)nn12,7,1,-3,-17,11,3
CN([C@@H](C(=O)OC(C)(C)C)c1ccccc1)S(=O)(=O)c1cccc(S(=O)(=O)N(C)[C@@H](C(=O)OC(C)(C)C)c2ccccc2)c1,4,4,-2,-1,3,·
Cc1ccccc1-c1ccc2c(c1)O[C@@H](CN(C)C(=O)Nc1ccc(F)cc1)[C@@H](C)CN([C@H](C)CO)S2(=O)=O,-12,1,12,3,1,12
COc1ccc(C(=O)O/N=C(\N)c2ccccc2)cc1,21,6,79*,-15,-3,-9
C[C@@H]1CN([C@H](C)CO)C(=O)c2cccc(NS(C)(=O)=O)c2O[C@@H]1CN(C)S(=O)(=O)c1ccccc1,2,1,9,-9,·,-2
COc1ccc(-c2ccc([C@H]3[C@H](C#N)N(C(=O)NC4CCCC4)[C@H]3CO)cc2)cc1,14,·,·,9,-14,4
CCOC(=O)/C(=N\Nc1ccccc1[N+](=O)[O-])c1csc(N)n1,-10,-27*,6,-4,4,·
N/C(=N\OC(=O)c1cc(Br)ccc1Cl)c1ccccn1,3,-10,47,3,-14,1
Cc1cc(F)ccc1S(=O)(=O)Nc1ncnc2sccc12,-2,4,-12,-3,5,23*
COC(=O)[C@H](Cc1c[nH]c2ccccc12)NCc1cccc(B(O)O)c1,3,-24*,-16,-8,-12,26*
O=C(Nc1ccccc1F)N[C@@H]1CC[C@H](CCNC(=O)C2CCC2)O[C@H]1CO,-2,-2,-11,-3,-8,1
Cc1nc2ccccc2cc1C(=O)NCc1ccco1,·,·,·,2,·,·
C[C@H](CO)N1C[C@H](C)[C@@H](CN(C)C(=O)NC2CCCCC2)OCCCC[C@H](C)Oc2ccc(NC(=O)C3CCCCC3)cc2C1=O,5,0,-1,-8,34,16*
C/C=C/c1ccc2c(c1)O[C@H](CN(C)C)[C@@H](C)CN([C@H](C)CO)S2(=O)=O,-13,6,-4,-1,·,-2
C[C@H]1CN([C@@H](C)CO)C(=O)c2cc(-c3ccccc3)cnc2O[C@@H]1CN(C)C(=O)Nc1ccc2c(c1)OCO2,-2,0,-2,2,3,9.5*
CCOc1ccc2nc(NC(=O)CSc3ccc(Cl)cc3)sc2c1,·,·,·,·,-37,·
CN(C)C(=O)[C@@H]1N[C@@H]2c3ccc(-c4ccc(F)cc4)c(=O)n3C[C@@H]2[C@H]1CO,1,4,10,·,·,-27
Clc1ccccc1N=C1NN=C(c2cccs2)CS1,-60,-32*,-48,-4,-82,-1

# Source: PubChem
